Measured values published in ChEMBL document CHEMBL1157539, “Thousands of chemical starting points for antimalarial lead identification” (Nature, 2010).

Experiments:
Type in all cases: functional
Plasmodium falciparum [1] = assay: GSK_TCMDC: Inhibition of Plasmodium falciparum 3D7 in whole red blood cells, using parasite LDH activity as an index of growth. Test compounds present at 2uM
Plasmodium falciparum [2] = assay: GSK_TCMDC: Inhibition of Plasmodium falciparum Dd2 in whole red blood cells, using parasite LDH activity as an index of growth. Test compounds present at 2uM
HepG2 = assay: GSK_TCMDC: Percent inhibition of human HepG2 cell line. Test compounds present at 10uM.

Structure (SMILES) | Inhibition (Plasmodium falciparum [1]) | Inhibition (Plasmodium falciparum [2]) | Inhibition (HepG2)
Cc1ccc(C)c(NC(=O)NC2CCN(c3ccnc(Nc4ccc(F)cc4)n3)C2)c1 (stereo not given) | 100% | 74% | 0%
CS(=O)(=O)c1ccc(CCNCc2ccc(-c3ccc(CNC4CCN(Cc5ccccc5)CC4)cc3)nc2)cc1.O=C(O)C(F)(F)F | 100% | 100% | 32%
CCOc1cc(C(=O)Nc2ccc(-c3nc4ccccc4[nH]3)cc2)cc(OCC)c1OCC | 100% | 94% | 42%
CC(C)[C@H](NC(=O)NC1CCC(CCN2C3CCC2CC(OC(=O)C(CO)c2ccccc2)C3)CC1)C(O)(c1ccccc1)c1ccccc1 (stereo not given in full) | 90% | 4% | 17%
COc1ccc2nccc([C@@H](O)CN3CCC(NCc4nc5c(cc4F)SCC(=O)N5)C(F)C3)c2c1.Cl (stereo not given in full) | 95% | 49% | 9%
O=C(O)C(F)(F)F.O=[N+]([O-])c1cccc(CNC2CCN(Cc3ccc(Cl)c(Cl)c3)CC2)c1 | 100% | 71% | 5%
CCOC(=O)C(C#N)NC(=O)C=Cc1ccccc1 (stereo not given) | 96% | 9% | 0%
Cc1c(C)n(C2CCCC2)c2ncnc(OC3CCN(CC(=O)NC4CC4)CC3)c12 | 95% | 92% | 13%
Cc1ccccc1N1CCN(c2ccc(C(=O)NC3CC3)cn2)CC1.O=C(O)C(F)(F)F | 96% | 96% | 14%
CCCCc1cc(NCc2ccncc2)nc(Nc2ccc(OC)cc2)n1 | 93% | 22% | 11%
CSc1nc2cc3c(cc2n1C(=O)c1ccc(C)cc1)OCCO3 | 99% | 0% | 0%
CC(=O)Nc1nc(C(=O)Nc2cccc(-c3cccc(-c4nc5ccccc5[nH]4)c3)c2)cs1 | 100% | 82% | 31%
O=C(NCCCCCN1CCC(c2c[nH]c3ccccc23)CC1)Nc1ccc(I)cc1 | 100% | 0% | 51%
CCN(C)CCCn1c(N(C)C)nc2cc(-n3cnc4cc(-c5ccc(Cl)cc5)sc4c3=O)ccc21.O=C(O)C(F)(F)F | 80% | 12% | 83%
CCOc1ccc(-n2nc3c(Cl)nnc(-c4ccccc4)c3c2-c2ccccc2)cc1 | 96% | 99% | 0%
CCc1ccc(NC(=O)c2ccc(CN3CCCN(CCC(C)C)CC3)cc2)cc1.O=C(O)C(F)(F)F | 96% | 25% | 48%
CN(CCN)Cc1ccc(-c2ccc(-c3nc4cc(F)ccc4[nH]3)s2)cc1.O=C(O)C(F)(F)F | 96% | 81% | 31%
N#Cc1cc([N+](=O)[O-])ccc1-n1nc(-c2cccc(Cl)c2)n(Cc2ccco2)c1=S | 100% | 100% | 12%
Clc1ccc(-c2ccc(C=NNc3nc(=Nc4ccccc4)[nH]c(=Nc4ccccc4)[nH]3)o2)cc1Cl | 97% | 75% | 1%
COc1ccc(CCc2ccc(-c3c(C)[nH]c(C)c(Cl)c3=O)cc2)cc1OC | 99% | 97% | 0%

Structure (SMILES) | Inhibition (Plasmodium falciparum [1]) | Inhibition (Plasmodium falciparum [2]) | Inhibition (HepG2)
COc1ccc(-c2ccc(NC(=O)c3ccc(C#N)cc3)cc2)cc1CN(C)CCO.O=C(O)C(F)(F)F | 99% | 44% | 41%
c1ccc(COc2ccc(Cn3ccc(-c4ccc(-n5ccnc5)cc4)n3)cc2)cc1.c1ccc(COc2ccc(Cn3nccc3-c3ccc(-n4ccnc4)cc3)cc2)cc1 | 94% | 67% | 2%
N=c1c(C(=O)NCc2ccccc2)cc2c(=O)n3ccccc3nc2n1CCc1ccccc1 | 99% | 25% | 5%
COc1ccc(N2CCN(CCCCNC(=O)c3ccc(NC(=O)c4ccc(Cl)cc4)cc3)CC2)c(OC)c1.Cl | 97% | 22% | 25%
CCCCN1Cc2c(n(CC(=O)Nc3ccccc3)c3cc(-c4ccccc4)nn3c2=O)C1=O | 92% | 60% | 1%
c1ccc(-c2cccnn2)cc1 | 98% | 6% | 0%
COc1ccc2c(=O)ccn(CCN3CCC(NCc4ccc5c(n4)NC(=O)CS5)CC3)c2c1.Cl | 98% | 99% | 7%
COc1cc(NC(=O)/C=C/c2cc(F)cc(F)c2F)cc(OCCN2CCN(CCN3CCOCC3)CC2)c1.O=C(O)C(=O)O | 100% | 94% | 21%
O=C(NCCCN1CCC(N2CCCCC2)CC1)c1ccc(N2CCOc3ccccc32)s1 | 100% | 12% | 37%
CCCc1cc(NC2CCN(C)CC2)nc(Nc2cccc(OC)c2)n1 | 100% | 28% | 31%
CCc1ccc(CN2CCC(NC(=O)c3cc(-c4ccc(N(C)C)cc4)cs3)C2)cc1.O=C(O)C(F)(F)F (stereo not given) | 90% | 7% | 29%
Cc1ccc(NC(=O)c2ccc3ncccc3c2)cc1OC1CCN(CCC(C)C)C1.O=C(O)C(F)(F)F (stereo not given) | 98% | 62% | 5%
CCNS(=O)(=O)c1ccc(Oc2ccc([N+](=O)[O-])cc2)cc1 | 94% | 85% | 1%
c1cncc(Oc2ccc(Nc3ccnc4cc(-c5cccc(CN6CCCCC6)c5)ccc34)cc2)c1 | 100% | 100% | 33%
CN(C)CCOc1cccc(-c2cnc(N)c(-c3nc4cc(S(C)(=O)=O)ccc4[nH]3)c2)c1.O=C(O)C(F)(F)F | 100% | 82% | 39%
Cc1ccc(CNC(=O)[C@H](CCCN)Nc2cc(C)nc(Nc3ccccc3)n2)cc1.O=C(O)C(F)(F)F | 90% | 0% | 0%
CCn1cc2c3c(cc(C(=O)N[C@@H](Cc4ccccc4)[C@H](O)CNCc4cccc(OC)c4)cc31)N(C)S(=O)(=O)CC2 | 99% | 97% | 0%
Cc1cccc(Nc2nc(N)c3ccccc3n2)c1.Cl | 99% | 49% | 1%
Cc1ccc(NC(=O)c2cccc(C#N)c2)cc1-c1ccc(C(=O)Nc2ccncc2)cc1 | 94% | 64% | 38%
CC(=O)Nc1nc(C(=O)Nc2ccc(-c3cccc(-c4nc5ccccc5[nH]4)c3)cc2)cs1 | 99% | 83% | 68%

Structure (SMILES) | Inhibition (Plasmodium falciparum [1]) | Inhibition (Plasmodium falciparum [2]) | Inhibition (HepG2)
CCOc1cc(Br)c(C(C)NC(=O)c2ccccc2)cc1OCC (stereo not given) | 92% | 10% | 0%
COc1ccccc1/C=C/C(=O)N(C)C1CCN(CCCCCNC(=O)/C=C/c2ccc(Cl)c(Cl)c2)C1 (stereo not given) | 94% | 14% | 10%
CN1CCN(c2ccnc3ccc(NC(=O)Nc4cccc5c(Br)cccc45)cc23)CC1.Cl | 100% | 96% | 7%
CC1CCCC(NC(=O)CCOc2ccccc2)C1 (stereo not given) | 96% | 32% | 0%
COc1ccc(-c2ccc(NC(=O)c3cccc(Cl)c3)cc2)cc1CN1CCN(C)CC1.O=C(O)C(F)(F)F | 90% | 33% | 42%
COc1cccc(OC)c1-c1ccccc1NC(=O)N1CCCc2cc(C)ccc21 | 82% | 84% | 51%
CN1CC[C@@H](Oc2cc(NC(=O)Nc3ccc(Cl)c(C(F)(F)F)c3)ccc2Cl)C1 | 100% | 68% | 17%
CN(Cc1cccc(F)c1)C1CCCN(c2cc(NC(=O)c3ccccc3)ccn2)C1.O=C(O)C(F)(F)F (stereo not given) | 93% | 50% | 3%
COc1ccc(CN(C)CCOc2ccc(NC(=O)c3cccc4c(=O)cc(-c5ccccc5)[nH]c34)cc2)cc1OC | 98% | 44% | 13%
Cc1nc(-c2ccc(-c3ccc(NC(=O)c4coc5ccc(N6CC(C)N(C)C(C)C6)cc45)cc3)c(C)c2)no1.Cl (stereo not given) | 96% | 46% | 21%
NC(=O)C1CCN(Cc2ccc(-c3ccc(-c4nc5cc(C(F)(F)F)ccc5[nH]4)s3)cc2)CC1.O=C(O)C(F)(F)F | 99% | 91% | 22%
SC(=Nc1ccc2c(c1)OCCO2)NN=Cc1ccccn1 | 82% | 33% | 55%
Cc1ccc(NC(=O)c2cc(Br)cc(N3CCCN(C)CC3)c2)cc1F.O=C(O)C(F)(F)F | 87% | 1% | 15%
N#Cc1ccc2[nH]cc(-c3cn4cc(SC5CCCC5)ccc4n3)c2c1 | 92% | 21% | 1%
CN1CCN(CCCSc2ccc3c(c2)ncn3-c2cc(OCc3ccccc3C(F)(F)F)c(C(N)=O)s2)CC1.O=CO | 100% | 86% | 28%
Cc1nc(NC(=N)N)nc2cc3c(cc12)CCC3.Cl | 90% | 58% | 17%
Cc1[nH]c2ccc(-c3ccc(N(C)C)cc3)cc2c(=O)c1Cl | 97% | 96% | 0%
CN1CCCC(CN2CCN(Cc3cccc(-c4ccc(-c5nc6cc(F)ccc6[nH]5)cc4)c3)CC2)C1.O=C(O)C(F)(F)F (stereo not given) | 100% | 100% | 78%
Cc1cccc2nc(-c3ccc(-c4ccc(CNCc5cccc(N)c5)cc4)s3)[nH]c12.O=C(O)C(F)(F)F | 100% | 78% | 10%
Cl.Clc1ccc2c(N3CCN(CCN4CCN(c5ccnc6cc(Cl)ccc56)CC4)CC3)ccnc2c1 | 99% | 100% | 10%
